Screens deposited in PubChem by National Center for Advancing Translational Sciences (NCATS).
A selection: hits, their analogues and other compounds. The true share with any hit is near 21%.
TDP1 cell CPT – qHTS for Inhibitors of human tyrosyl-DNA phosphodiesterase 1 (TDP1): qHTS in cells in presence of CPT | Potency, µM (titrated, usually from 46.2 µM), for the others: top-dose activity change, negative = growth inhibition, usual class: inhibitors | 12% of 420,000 active | chicken DT40 Tdp1-/-;hTDP1 cells + 20 nM CPT, ATP luminescence, 48 h; further: potency means the concentration at half of the fitted maximal effect; nearly all actives have a fitted effect of over 55% in size
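Cell growth measured by CellTiter-Glo luminescence after a minimum 48 h, 37 C compound exposure with 20 nM CPT in Tdp1-knockout DT40 cells stably expressing hTDP1, seeded 400/well; qHTS titration format.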
RORg inh – qHTS for inhibitors of ROR gamma transcriptional activity. 5.4% of 310,000 active. Potency, µM (titrated, usually from 53.6 µM), for the others: top-dose activity change, negative = inhibition, most hits filed as inhibitors. Drosophila S2 Gal4-RORgamma UAS-luciferase reporter, 20 h; further: potency means the concentration at half of the fitted maximal effect; nearly all actives have a fitted effect of over 60% in size
Target sequence (P51450 whole entry, looked up, the tested form may be a part): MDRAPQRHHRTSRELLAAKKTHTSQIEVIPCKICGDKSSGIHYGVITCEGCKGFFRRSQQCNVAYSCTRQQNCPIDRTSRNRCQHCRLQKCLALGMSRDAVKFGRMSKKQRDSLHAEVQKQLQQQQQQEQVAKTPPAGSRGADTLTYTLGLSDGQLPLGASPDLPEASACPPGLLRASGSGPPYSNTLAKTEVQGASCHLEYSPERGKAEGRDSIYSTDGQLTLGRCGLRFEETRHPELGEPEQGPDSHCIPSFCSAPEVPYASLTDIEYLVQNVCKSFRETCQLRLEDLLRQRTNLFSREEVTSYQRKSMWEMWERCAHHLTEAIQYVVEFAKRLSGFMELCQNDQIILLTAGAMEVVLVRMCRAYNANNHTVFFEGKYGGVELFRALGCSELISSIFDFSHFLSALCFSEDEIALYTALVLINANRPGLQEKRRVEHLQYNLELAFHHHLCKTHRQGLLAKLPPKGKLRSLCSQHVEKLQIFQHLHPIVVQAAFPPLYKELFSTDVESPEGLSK
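Luciferase reporter read in Schneider cells carrying Gal4-RORγ (mouse) and UAS-Photinus luciferase; cells given compound 1 h before 700 uM copper sulfate induction, then incubated 20 h at ambient temperature.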
DT40 TDP1 no CPT – qHTS for Inhibitors of human tyrosyl-DNA phosphodiesterase 1 (TDP1): qHTS in cells in absence of CPT; DT40 Tdp1-/- hTDP1 cells, no CPT, ATP luminescence, 48 h; Potency, µM (top dose mostly 46.2 µM), without a hit: at the top dose activity change, negative = growth inhibition, usual class: inhibitors; 15% of 420,000 active; AID 686978, 2013; further: potency means the concentration at half of the fitted maximal effect; nearly all actives have a fitted effect of over 55% in size
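Chicken DT40 Tdp1-/- cells complemented with human TDP1, screened without camptothecin (DMSO vehicle only), 400 cells/well. Compounds pin-transferred, cells incubated at 37 °C for at least 48 hr. Growth read as ATP-dependent luminescence (CellTiter-Glo, 30 min at RT).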
IL1B secr inh – qHTS for Inhibitors of Inflammasome Signaling: IL-1-beta AlphaLISA Primary Screen; THP-1 LPS/ATP IL-1B secretion, AlphaLISA, 16 h; hits give low values; activity change, % at 57.5 µM; 4.7% of 360,000 active; AID 743279, 2014; in the data active means activity change below about -50%; inconclusive means mostly about -30% to -49%
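Secreted IL-1B measured by AlphaLISA bead assay after 16 h compound exposure of THP-1 cells; compounds (final up to 57.5 uM) added 1 h before LPS (250 ng/mL) and ATP (1.25 mM) stimulation; lower signal means less secretion.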
Gal4-VP16 FLuc – VP16 counterscreen qHTS for inhibitors of ROR gamma transcriptional activity; Drosophila S2 Gal4-VP16 UAS-luciferase, luminescence, 20 h; Potency, µM (highest dose often 53.6 µM), for inactives: at the highest dose activity, negative = inhibition, hits mostly inhibitors; 3.5% of 310,000 active; AID 2546, 2010;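 further: Gal4-VP16 expression switched on by copper sulfate through the metallothionein promoter; potency means the concentration at half of the fitted maximal effect; nearly all actives have a fitted effect of over 50% in size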
ELG1 DNA repair – qHTS screen for small molecules that inhibit ELG1-dependent DNA repair in human embryonic kidney (HEK293T) cells expressing luciferase-tagged ELG1; HEK293T ELG1-luciferase reporter, luminescence, 16 h; DNA damage induced by 5-fluorouridine; Potency, µM (highest dose often 46.1 µM), for the others: top-dose activity change, negative = inhibition, most hits filed as inhibitors; 2.3% of 330,000 active; AID 504467, 2011; further: potency means the concentration at half of the fitted maximal effect; nearly all actives have a fitted effect of over 55% in size
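Step one: seed 2,000 cells per well. Step two: pin-transfer compound or DMSO alongside 5-fluorouridine. Step three: incubate 16 hr, 37 °C, 5% CO2. Step four: add ONE-Glo, wait 30 min, read luminescence.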
* marks the source's active call; other numbers are inactive results; [ ] = another dose, or the depositor's remark. Unless noted, the call rests on the fitted dose curve; in most records, active means well fitted curve in the direction sought with a large enough effect; inconclusive means small, poorly fitted or top-dose-only effect, or another doubt; inactive means no such curve, though single readings can be large; an effect the other way counts as inactive or inconclusive. On the % scale 0 is the no-effect control and ±100 the full control effect.

`CS(=O)(=O)N(CC(=O)Nc1ccccc1C(=O)NCCc1ccccc1)c1ccc2c(c1)OCCO2` gave TDP1 cell CPT 29µM*, RORg inh 23%, DT40 TDP1 no CPT 21µM*, IL1B secr inh -14, Gal4-VP16 FLuc 3% and ELG1 DNA repair inconclusive.
For Cc1c(C(=O)NCc2ccc(Cl)c(Cl)c2)sc(=O)n1Cc1ccc(S(C)(=O)=O)cc1 the results were TDP1 cell CPT inconclusive, DT40 TDP1 no CPT 18µM* and IL1B secr inh inconclusive.
For CCCCN(C(=O)Cn1nnc2ccccc21)C(C(=O)NCCOC)c1ccc(OC)cc1 (stereo not given) the results were TDP1 cell CPT 2%, RORg inh 40%, DT40 TDP1 no CPT 1%, IL1B secr inh 5, Gal4-VP16 FLuc 1% and ELG1 DNA repair -1%.
For Cc1nc(-c2ccccc2)nc2[nH]ccc(=O)c12 the results were TDP1 cell CPT 13%, RORg inh 38%, DT40 TDP1 no CPT -5%, IL1B secr inh 41, Gal4-VP16 FLuc 7% and ELG1 DNA repair inconclusive.
CC(=O)c1cccc(S(=O)(=O)N2CCCC(c3nc4c(nnn4Cc4cccc(Cl)c4)c(=O)[nH]3)C2)c1 (stereo not given) was read as TDP1 cell CPT inconclusive, RORg inh 1%, DT40 TDP1 no CPT inconclusive, IL1B secr inh inconclusive, Gal4-VP16 FLuc -6% and ELG1 DNA repair inconclusive.
O=C(CSc1ncnc2[nH]ncc12)Nc1cccc(Oc2ccccc2)c1 was read as TDP1 cell CPT inconclusive, RORg inh -7%, DT40 TDP1 no CPT inconclusive, IL1B secr inh -90*, Gal4-VP16 FLuc 8% and ELG1 DNA repair 3%.
Screening CCCOC(=O)c1c(-c2ccccc2)nc(CC)c(C(=O)SCC)c1CCC returned TDP1 cell CPT inconclusive, DT40 TDP1 no CPT 16µM*, IL1B secr inh 33 and ELG1 DNA repair -25%.
`CCOC(=O)CN1C(=O)S/C(=C/c2ccc(N3CCCCC3)o2)C1=O` gave TDP1 cell CPT -22%, RORg inh -6%, DT40 TDP1 no CPT -12%, IL1B secr inh -1, Gal4-VP16 FLuc -8% and ELG1 DNA repair 14%.
For CCOc1ccc(N(CC(=O)NCc2ccc(C)cc2)S(=O)(=O)c2c(C)noc2C)cc1 the results were TDP1 cell CPT -26% and DT40 TDP1 no CPT -24%.
Screening O=C(C[n+]1cc(-c2ccccc2)n2c1CCC2)Nc1nc(-c2ccccc2)cs1 returned TDP1 cell CPT inconclusive, RORg inh inconclusive, DT40 TDP1 no CPT 23µM*, IL1B secr inh 0, Gal4-VP16 FLuc inconclusive and ELG1 DNA repair 21%.
For CCN1CCN(Cc2nc3cc(NC(=O)c4ccccc4[N+](=O)[O-])ccc3n2CC)CC1 the results were TDP1 cell CPT -13% and DT40 TDP1 no CPT -8%.
CC(C)Oc1ccc(CN2CCCC(CO)(Cc3ccc(F)cc3)C2)cc1 (stereo not given) was read as TDP1 cell CPT inconclusive, RORg inh -20%, DT40 TDP1 no CPT inconclusive, IL1B secr inh -72*, Gal4-VP16 FLuc -3% and ELG1 DNA repair 7%.
Screening O=C1C=C(c2ccc(-c3ccccc3)c(F)c2)C[C@@H](c2ccc(Cl)cc2)C1 returned TDP1 cell CPT 21µM*, DT40 TDP1 no CPT inconclusive, IL1B secr inh 18 and ELG1 DNA repair -3%.
For CCOC(=O)N1CCN(c2c(N3CC=C(c4ccccc4)CC3)c(=O)c2=O)CC1 the results were TDP1 cell CPT 21µM*, RORg inh 5%, DT40 TDP1 no CPT 16µM*, IL1B secr inh -4, Gal4-VP16 FLuc 4% and ELG1 DNA repair inconclusive.
`CCCCNc1nc2c(S(=O)(=O)c3ccc(Br)cc3)nnn2c2ccsc12` gave TDP1 cell CPT -12% and DT40 TDP1 no CPT 3%.
Cc1ccccc1CNC(=O)c1ccc(CN2CC(=O)N3CCCCC3C2=O)cc1 (stereo not given) was read as TDP1 cell CPT -9% and DT40 TDP1 no CPT -7%.
`CCCC(=O)N1CCC1(C)C(=O)Nc1scc(C)c1C#N` (stereo not given) gave TDP1 cell CPT 21µM*, DT40 TDP1 no CPT 15µM* and IL1B secr inh 7.
Screening CCn1nccc1C(=O)Nc1ccc(Cl)cc1Cl returned TDP1 cell CPT -10%, RORg inh 43%, DT40 TDP1 no CPT -15%, Gal4-VP16 FLuc inconclusive and ELG1 DNA repair inconclusive.
Screening OC[C@@H]1CCC[C@@H](n2cnc3c(=S)nc[nH]c32)O1 returned TDP1 cell CPT inconclusive and DT40 TDP1 no CPT -12%.
For COc1cccc(N=Nc2ccc3cccnc3c2O)c1 the results were TDP1 cell CPT 0.58µM*, RORg inh 0.56µM*, DT40 TDP1 no CPT 1.2µM*, IL1B secr inh 26, Gal4-VP16 FLuc 0.89µM* and ELG1 DNA repair 2.3µM*.
CCOC(=O)Nc1ccc2c(c1)N(C(=O)CCN1CCN(C)CC1)c1ccccc1S2 was read as TDP1 cell CPT inconclusive, RORg inh 3%, DT40 TDP1 no CPT -28%, IL1B secr inh -5, Gal4-VP16 FLuc -5% and ELG1 DNA repair inconclusive.
`O=C(c1ccc2c(c1)N(Cc1ccc(Cl)cc1)C(=O)c1ccccc1S2=O)N1CCN(c2ccccc2F)CC1` (stereo not given) gave TDP1 cell CPT 23µM* and DT40 TDP1 no CPT 21µM*.
O/N=C(\c1ccc(Cl)cc1Cl)c1ncc(C(F)(F)F)cc1Cl was read as TDP1 cell CPT -26%, RORg inh 11µM*, DT40 TDP1 no CPT inconclusive, IL1B secr inh -17, Gal4-VP16 FLuc 25µM* and ELG1 DNA repair 1%.
Screening Cc1cc(C)c(C)c(S(=O)(=O)Nc2ccccc2C(=O)NCCCN2CCOCC2)c1C returned TDP1 cell CPT inconclusive, RORg inh 5%, DT40 TDP1 no CPT inconclusive, IL1B secr inh -1, Gal4-VP16 FLuc 6% and ELG1 DNA repair 0%.
